# Measurements reported in PubChem BioAssay AID1159580 (chemical genetic matrix, 2015).
# Values joined by “and” are separate entries in the source; they are usually repeats but may differ in a detail not shown here. Identical values can stand only once. Hit rate of the full screen: of about 5,500 compounds, about 2,000 (36%) were called active. Inconclusive results (about 18%) are left out. No stated cut-off is given here; in the data, active means normalized growth mostly below about 0.91 (no sharp cut-off); inconclusive means no clear call, values can overlap the other calls; inactive means mostly above about 0.92. This is one part of the list.
# Assay: chemical genetic growth profiling, strain panel (AID 1159580);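 further: tested at 20 µM; growth read once vehicle control cultures reached saturation at 30 °C; 1 = growth at the plate median or of vehicle wells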
# Conditions: S. cerevisiae deletion strains, growth OD
smiles,measurement,setting,value
O=C(O)CCC(=O)c1ccc(-c2ccccc2)cc1,normalized growth,"locus YAL013W, strain DEP1, stronger effect = lower value",0.985 (inactive)
same,normalized growth,"locus YAL021C, strain ccr4, stronger effect = lower value",1.01 (inactive)
same,normalized growth,"locus YAL026C, strain drs2, stronger effect = lower value",0.976 (inactive)
same,normalized growth,"locus YAL030W, strain snc1, stronger effect = lower value",0.991 (inactive)
same,normalized growth,"locus YBL061C, strain skt5, stronger effect = lower value",0.989 (inactive)
same,normalized growth,"locus YBR009C, strain hhf1, stronger effect = lower value",0.998 (inactive)
same,normalized growth,"locus YBR021W, strain FUR4, stronger effect = lower value",0.964 (inactive)
same,normalized growth,"locus YBR023C, strain chs3, stronger effect = lower value",0.983 (inactive)
same,normalized growth,"locus YBR171W, strain sec66, stronger effect = lower value",0.983 (inactive)
same,normalized growth,"locus YBR229C, strain ROT2, stronger effect = lower value",0.986 (inactive)
same,normalized growth,"locus YBR231C, strain swc5, stronger effect = lower value",0.981 (inactive)
same,normalized growth,"locus YBR279W, strain paf1, stronger effect = lower value",0.975 (inactive)
same,normalized growth,"locus YCL011C, strain gbp2, stronger effect = lower value",1 (inactive)
same,normalized growth,"locus YCL016C, strain dcc1, stronger effect = lower value",0.999 (inactive)
same,normalized growth,"locus YCL029C, strain bik1, stronger effect = lower value",0.934 (inactive)
same,normalized growth,"locus YCL069W, strain vba3, stronger effect = lower value",0.983 (inactive)
same,normalized growth,"locus YCR088W, strain abp1, stronger effect = lower value",1.01 (inactive)
same,normalized growth,"locus YDL005C, strain med2, stronger effect = lower value",0.991 (inactive)
same,normalized growth,"locus YDL035C, strain GPR1, stronger effect = lower value",0.989 (inactive)
same,normalized growth,"locus YDL040C, strain nat1, stronger effect = lower value",0.986 (inactive)
same,normalized growth,"locus YDL074C, strain BRE1, stronger effect = lower value",0.957 (inactive)
same,normalized growth,"locus YDL101C, strain DUN1, stronger effect = lower value",0.959 (inactive)
same,normalized growth,"locus YDL134C, strain PPH21, stronger effect = lower value",0.972 (inactive)
same,normalized growth,"locus YDL185W, strain tfp1, stronger effect = lower value",0.962 (inactive)
same,normalized growth,"locus YDL192W, strain arf1, stronger effect = lower value",0.971 (inactive)
same,normalized growth,"locus YDR001C, strain nth1, stronger effect = lower value",0.982 (inactive)
same,normalized growth,"locus YDR069C, strain doa4, stronger effect = lower value",0.986 (inactive)
same,normalized growth,"locus YDR101C, strain arx1, stronger effect = lower value",0.964 (inactive)
same,normalized growth,"locus YDR137W, strain rgp1, stronger effect = lower value",0.793 (active)
same,normalized growth,"locus YDR150W, strain NUM1, stronger effect = lower value",0.99 (inactive)
same,normalized growth,"locus YDR159W, strain sac3, stronger effect = lower value",1.02 (inactive)
same,normalized growth,"locus YDR162C, strain NBP2, stronger effect = lower value",0.986 (inactive)
same,normalized growth,"locus YDR195W, strain ref2",0.929 (inactive)
same,normalized growth,"locus YDR297W, strain sur2, stronger effect = lower value",0.99 (inactive)
same,normalized growth,"locus YDR318W, strain mcm21, stronger effect = lower value",0.963 (inactive)
same,normalized growth,"locus YDR334W, strain swr1, stronger effect = lower value",0.977 (inactive)
same,normalized growth,"locus YDR335W, strain msn5, stronger effect = lower value",0.953 (inactive)
same,normalized growth,"locus YDR388W, stronger effect = lower value",0.958 (inactive)
same,normalized growth,"locus YDR392W, strain spt3, stronger effect = lower value",1.02 (inactive)
same,normalized growth,"locus YDR502C, strain sam2, stronger effect = lower value",0.987 (inactive)
same,normalized growth,"locus YEL003W, strain gim4, stronger effect = lower value",0.954 (inactive)
same,normalized growth,"locus YEL037C, strain rad23, stronger effect = lower value",0.97 (inactive)
same,normalized growth,"locus YEL061C, strain CIN8 (second series), stronger effect = lower value",0.978 (inactive)
same,normalized growth,"locus YEL061C, strain CIN8, stronger effect = lower value",0.998 (inactive)
same,normalized growth,"locus YER015W, strain faa2, stronger effect = lower value",0.991 (inactive)
same,normalized growth,"locus YER016W, strain bim1, stronger effect = lower value",0.995 (inactive)
same,normalized growth,"locus YER110C, stronger effect = lower value",0.973 (inactive)
same,normalized growth,"locus YER111C, strain swi4, stronger effect = lower value",0.988 (inactive)
same,normalized growth,"locus YER155C, strain BEM2 (second series), stronger effect = lower value",0.958 (inactive)
same,normalized growth,"locus YER155C, strain BEM2, stronger effect = lower value",0.986 (inactive)
same,normalized growth,"locus YER167W, strain BCK2, stronger effect = lower value",0.987 (inactive)
same,normalized growth,"locus YFR010W, strain ubp6, stronger effect = lower value",0.986 (inactive)
same,normalized growth,"locus YGL078C, strain dbp3, stronger effect = lower value",0.842 (active)
same,normalized growth,"locus YGL086W, strain mad1, stronger effect = lower value",0.985 (inactive)
same,normalized growth,"locus YGL167C, strain pmr1, stronger effect = lower value",0.969 (inactive)
same,normalized growth,"locus YGL173C, strain kem1, stronger effect = lower value",0.965 (inactive)
same,normalized growth,"locus YGL227W, strain vid30, stronger effect = lower value",1 (inactive)
same,normalized growth,"locus YGL240W, strain doc1, stronger effect = lower value",0.929 (inactive)
same,normalized growth,"locus YGL248W, strain PDE1, stronger effect = lower value",0.98 (inactive)
same,normalized growth,"locus YGL253W, strain hxk2, stronger effect = lower value",0.972 (inactive)
same,normalized growth,"locus YGR078C, strain PAC10, stronger effect = lower value",0.96 (inactive)
same,normalized growth,"locus YGR135W, strain pre9, stronger effect = lower value",0.946 (inactive)
same,normalized growth,"locus YGR229C, strain SMI1, stronger effect = lower value",0.986 (inactive)
same,normalized growth,"locus YGR252W, strain gcn5, stronger effect = lower value",0.861 (inactive)
same,normalized growth,"locus YHR013C, strain ard1, stronger effect = lower value",1 (inactive)
same,normalized growth,"locus YHR027C, strain rpn1, stronger effect = lower value",1 (inactive)
same,normalized growth,"locus YHR030C, strain SLT2, stronger effect = lower value",0.994 (inactive) and 0.66 (active)
same,normalized growth,"locus YHR079C, strain IRE1 (second series), stronger effect = lower value",0.947 (inactive)
same,normalized growth,"locus YHR079C, strain IRE1, stronger effect = lower value",0.739 (active)
same,normalized growth,"locus YHR094C, strain hxt1, stronger effect = lower value",0.984 (inactive)
same,normalized growth,"locus YHR129C, strain ARP1, stronger effect = lower value",0.988 (inactive)
same,normalized growth,"locus YHR142W, strain chs7, stronger effect = lower value",0.94 (inactive)
same,normalized growth,"locus YHR200W, strain rpn10, stronger effect = lower value",0.975 (inactive)
same,normalized growth,"locus YIL066C, strain RNR3, stronger effect = lower value",0.973 (inactive)
same,normalized growth,"locus YIL073C, strain SPO22, stronger effect = lower value",0.948 (inactive)
same,normalized growth,"locus YIL125W, strain kgd1, stronger effect = lower value",0.967 (inactive)
same,normalized growth,"locus YIR030C, strain dcg1, stronger effect = lower value",0.974 (inactive)
same,normalized growth,"locus YJL092W, strain hpr5, stronger effect = lower value",0.998 (inactive)
same,normalized growth,"locus YJL095W, strain BCK1 (second series), stronger effect = lower value",0.997 (inactive)
same,normalized growth,"locus YJL095W, strain BCK1, stronger effect = lower value",0.971 (inactive) and 0.676 (active)
same,normalized growth,"locus YJL115W, strain asf1, stronger effect = lower value",0.981 (inactive)
same,normalized growth,"locus YJL129C, strain trk1, stronger effect = lower value",0.915 (inactive)
same,normalized growth,"locus YJL134W, strain LCB3, stronger effect = lower value",0.99 (inactive)
same,normalized growth,"locus YJL154C, strain vps35, stronger effect = lower value",0.996 (inactive)
same,normalized growth,"locus YJL164C, strain tpk1, stronger effect = lower value",0.996 (inactive)
same,normalized growth,"locus YJL166W, strain qcr8, stronger effect = lower value",0.976 (inactive)
same,normalized growth,"locus YJL168C, strain set2, stronger effect = lower value",0.972 (inactive)
same,normalized growth,"locus YJL187C, strain SWE1 (second series), stronger effect = lower value",0.948 (inactive)
same,normalized growth,"locus YJR043C, strain POL32, stronger effect = lower value",0.937 (inactive)
same,normalized growth,"locus YJR066W, strain TOR1, stronger effect = lower value",0.706 (active)
same,normalized growth,"locus YJR075W, strain HOC1, stronger effect = lower value",0.963 (inactive)
